Structures are written as SMILES. For part of these data: Entries with a potency or affinity are not part of this list. Activity calls are given as the source filed them.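 How the source made its calls, unless noted: active means membrane potential signal rise above negative control mean plus 3 SD in both duplicates, also active in the earlier TRPC4 screen; inactive means the rest.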

The test system of experiment [1] is TRPC4 beta (transient receptor potential cation channel C4), mouse. Briefly: TRPC4 cation channel opening, retest – cell-based, Fluo4 calcium, HEK293 TRPC4beta/mu-opioid, duplicates, 10 µM, confirmation (AID 2426;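 active means fluorescence ratio normalized to control raised more than 50% in primary screen plus both repeat runs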). The conditions noted are these: Fluo4 calcium fluorescence, at 10 µM; active compounds read high.
Experiment [2] relates to transient receptor potential cation channel C4 beta (TRPC4), mouse. The experiment is described as follows: TRPC4 cation channel opening, second retest – cell-based, second round, Fluo4, HEK293 TRPC4beta/mu-opioid, 1 µM, confirmation (AID 2461;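 active means primary screen active and over 50% activation in each of two duplicate runs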). The conditions noted are these: Fluo4 calcium fluorescence, at 1 µM; active compounds read high.
The subject of experiment [3] is TRPC4 (transient receptor potential cation channel C4 beta), mouse. The experiment is described as follows: potentiation of DAMGO EC20 TRPC4 response – cell-based, second round, Fluo-4, HEK293 TRPC4beta/mu-opioid, 1 µM, confirmation (AID 2554;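 active means primary screen hit whose fluorescence ratio, in both repeats, exceeds the weak agonist control mean by 3 SD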). The conditions noted are these: DAMGO EC20, Fluo-4 calcium flux, at 1 µM; active compounds read high. (A change in cytosolic calcium serves as a functional read-out for many receptors and channels.)

Experiment [4] has as its system TRPC4 beta (transient receptor potential cation channel C4), mouse. The experiment is described as follows: potentiation of DAMGO EC20 TRPC4 response – cell-based, Fluo-4, HEK293 TRPC4beta/mu-opioid, confirmation (AID 2555;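 active means primary screen hit whose calcium fluorescence ratio, in both repeats, exceeds the weak agonist control mean by 3 SD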). As to conditions: DAMGO EC20, Fluo-4 calcium flux, at 10 µM; active compounds read high.
Experiment [5] addresses Short transient receptor potential channel 4 (Mus musculus) (UniProt Q9QUQ5). Briefly: blockers of DAMGO-evoked TRPC4 calcium flux – cell-based, Fluo4, HEK293 TRPC4beta/mu-opioid, confirmation (AID 2636;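 active means calcium signal cut by more than 3 SD below the full-agonist control yet still positive, in both repeats and the earlier primary screen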). As to conditions: at 10 µM; active compounds read high.
For experiment [6] the target is unchanged. Briefly: blockers of DAMGO-evoked TRPC4 calcium flux – cell-based, second round, Fluo4, HEK293 TRPC4beta/mu-opioid, 1 µM, confirmation (AID 2637;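 active means calcium signal ratio cut to more than 3 SD under the fully stimulated control mean yet still positive, in both repeats and the primary screen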;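 on inhibition: percent of integrated ratio relative to wells lacking test compound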). The conditions noted are these: at 1 µM; active compounds read high.
Experiment [7] shares this target. The experiment is described as follows: calcium entry via TRPC4 opening agents – cell-based, HEK293 TRPC4/mu-opioid, Fluo-4 calcium, dose response (AID 434937;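 active means primary screen activator hit with a dose response curve and TRPC4 channel activation at any tested dose; inactive means no activation, no dose response, or not a primary hit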).
The target is the same in experiment [8]. Briefly: potentiation of DAMGO-evoked TRPC4 calcium signal – cell-based, HEK293 TRPC4/mu-opioid, Fluo-4 calcium, EC20 DAMGO, dose response (AID 434941;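 active means earlier screen potentiator hit that boosts the TRPC4 ion channel at some dose, with a dose response; inactive means no potentiation, no dose response, or not a prior hit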;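 further: calcium entry triggered by an EC20 dose of DAMGO at the co-expressed mu-opioid receptor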).
Experiment [9] addresses Short transient receptor potential channel 6 (Mus musculus) (UniProt Q61143). The experiment is described as follows: TRPC6 blockade by TRPC4 inhibitor hits – cell-based, HEK293, membrane potential dye, duplicate, selectivity assay for TRPC4 inhibitor project, confirmation (AID 434948;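 active means active in primary screen and both duplicates, each dropping signal beyond three positive-control SD with fluorescence still positive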). The conditions noted are these: HEK293 TRPC6, membrane potential dye fluorescence, at 10 µM, stimulated with maximal-effect acetylcholine; active compounds read high.

Experiment [10] shares this target. Briefly: TRPC6 opening by TRPC4 activator hits – cell-based, HEK293, membrane potential dye, duplicate, selectivity assay for TRPC4 activator project, confirmation (AID 434950). As to conditions: HEK293 TRPC6, membrane potential fluorescence, at 10 µM; activation: active compounds read high; outcome: activation.
The target is the same in experiment [11]. The experiment is described as follows: positive modulators of mouse TRPC6 channel – HEK293 cells, membrane potential dye, duplicate, selectivity assay for TRPC4 potentiator project, confirmation (AID 434952;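 active means compound raising the membrane signal above positive-control mean plus 3 SD in both repeats, and a primary screen hit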). As to conditions: HEK293 TRPC6, membrane potential dye fluorescence, at 10 µM, maximal acetylcholine added after compound; active compounds read high.
Experiment [12] has as its target Short transient receptor potential channel 4 (Mus musculus) (UniProt Q9QUQ5). The experiment is described as follows: calcium flux activators in TRPC4/5HT1a cells, counter-screen for TRPC4 activator project, cell-based, second counter screen, HEK293 TRPC4/5HT1a, Fluo-4 (AID 434977;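 active means calcium signal rise above buffer-control mean plus 5 SD in both duplicates, and also a hit in the primary screen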). As to conditions: Fluo-4 calcium flux, at 10 µM; active compounds read high.
The nature of experiment [13]: serotonin-gated TRPC4 signal block – cell-based, second counter screen, HEK293 TRPC4/5HT1a, Fluo-4, counter-screen for TRPC4 inhibitor project, confirmation (AID 434978;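 active means primary screen active whose calcium signal fell more than 3 SD beyond the full-serotonin control mean in both duplicate plates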;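 on outcome: serotonin given first at submaximal then at maximal dose after compound preincubation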). The conditions noted are these: Fluo-4 calcium flux, at 10 µM, serotonin added to trigger calcium flux; active compounds read high.
The test system of experiment [14] is TRPC4 (mouse), co-expressed with 5HT1a in HEK293. Briefly: enhancement of serotonin-evoked TRPC4 response – cell-based, second counter screen, HEK293 TRPC4/5HT1a, Fluo-4, counter-screen for TRPC4 potentiator project, confirmation (AID 434979;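 active means signal rise over 3 SD above mean of control wells given weak agonist, in both repeats and first screen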). As to conditions: Fluo-4 calcium flux, at 10 µM, serotonin added at its EC20 dose; active compounds read high. A general note: Counterscreens check selectivity or assay interference.

A short description of experiment [15]: nonspecific calcium rise without TRPC4 – cell-based, HEK293 mu-opioid receptor line, counter-screen for TRPC4 activator project, confirmation (AID 449723;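 active means hit in primary screen, with calcium signal over 5 SD above buffer well mean in both duplicates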;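 further: counter screen cells carry the mu-opioid receptor alone and lack TRPC4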). The conditions noted are these: HEK293 mu-opioid cells, Fluo-4 calcium fluorescence, at 10 µM; active compounds read high.
Experiment [16] is described as follows: nonspecific potentiation of DAMGO calcium response – cell-based, HEK293 mu-opioid receptor line, counter-screen for TRPC4 allosteric potentiator project, confirmation (AID 449724;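 active means calcium signal rise more than 3 SD above the low-dose agonist control mean, in both duplicate plates and the primary screen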;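 further: HEK293 cells carrying mu-opioid receptor only with no TRPC4 channel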). As to conditions: HEK293 mu-opioid receptor cells, Fluo-4 calcium flux, at 10 µM, compound added before EC20 DAMGO stimulus; active compounds read high.

Sequence of Short transient receptor potential channel 4 (Mus musculus) (Q9QUQ5 whole entry, looked up): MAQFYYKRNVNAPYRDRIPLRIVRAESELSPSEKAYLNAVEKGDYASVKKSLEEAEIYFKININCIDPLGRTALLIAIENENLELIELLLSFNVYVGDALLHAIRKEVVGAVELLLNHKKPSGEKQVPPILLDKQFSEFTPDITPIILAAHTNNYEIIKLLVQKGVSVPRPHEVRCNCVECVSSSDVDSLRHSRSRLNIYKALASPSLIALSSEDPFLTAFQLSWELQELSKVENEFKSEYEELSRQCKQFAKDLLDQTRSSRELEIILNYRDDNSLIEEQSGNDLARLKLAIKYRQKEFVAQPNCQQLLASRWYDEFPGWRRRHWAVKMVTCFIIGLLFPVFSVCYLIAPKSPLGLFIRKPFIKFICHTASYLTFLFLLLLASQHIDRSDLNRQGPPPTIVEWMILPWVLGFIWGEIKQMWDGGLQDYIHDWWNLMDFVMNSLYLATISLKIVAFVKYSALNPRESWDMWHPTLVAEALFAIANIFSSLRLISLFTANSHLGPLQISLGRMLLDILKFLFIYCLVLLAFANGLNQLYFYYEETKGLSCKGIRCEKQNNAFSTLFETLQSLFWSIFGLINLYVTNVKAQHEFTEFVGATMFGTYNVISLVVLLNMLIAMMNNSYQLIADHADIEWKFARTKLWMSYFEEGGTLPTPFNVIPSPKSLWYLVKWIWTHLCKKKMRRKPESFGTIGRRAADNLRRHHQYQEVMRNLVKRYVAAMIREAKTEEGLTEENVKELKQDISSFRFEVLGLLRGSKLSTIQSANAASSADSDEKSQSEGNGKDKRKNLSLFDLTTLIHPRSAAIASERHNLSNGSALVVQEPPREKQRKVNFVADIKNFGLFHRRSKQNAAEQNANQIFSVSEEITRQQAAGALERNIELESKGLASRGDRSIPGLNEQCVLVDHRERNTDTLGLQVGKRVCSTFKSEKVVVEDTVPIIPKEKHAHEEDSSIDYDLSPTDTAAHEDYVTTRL
Sequence of Short transient receptor potential channel 6 (Mus musculus) (Q61143 whole entry, looked up): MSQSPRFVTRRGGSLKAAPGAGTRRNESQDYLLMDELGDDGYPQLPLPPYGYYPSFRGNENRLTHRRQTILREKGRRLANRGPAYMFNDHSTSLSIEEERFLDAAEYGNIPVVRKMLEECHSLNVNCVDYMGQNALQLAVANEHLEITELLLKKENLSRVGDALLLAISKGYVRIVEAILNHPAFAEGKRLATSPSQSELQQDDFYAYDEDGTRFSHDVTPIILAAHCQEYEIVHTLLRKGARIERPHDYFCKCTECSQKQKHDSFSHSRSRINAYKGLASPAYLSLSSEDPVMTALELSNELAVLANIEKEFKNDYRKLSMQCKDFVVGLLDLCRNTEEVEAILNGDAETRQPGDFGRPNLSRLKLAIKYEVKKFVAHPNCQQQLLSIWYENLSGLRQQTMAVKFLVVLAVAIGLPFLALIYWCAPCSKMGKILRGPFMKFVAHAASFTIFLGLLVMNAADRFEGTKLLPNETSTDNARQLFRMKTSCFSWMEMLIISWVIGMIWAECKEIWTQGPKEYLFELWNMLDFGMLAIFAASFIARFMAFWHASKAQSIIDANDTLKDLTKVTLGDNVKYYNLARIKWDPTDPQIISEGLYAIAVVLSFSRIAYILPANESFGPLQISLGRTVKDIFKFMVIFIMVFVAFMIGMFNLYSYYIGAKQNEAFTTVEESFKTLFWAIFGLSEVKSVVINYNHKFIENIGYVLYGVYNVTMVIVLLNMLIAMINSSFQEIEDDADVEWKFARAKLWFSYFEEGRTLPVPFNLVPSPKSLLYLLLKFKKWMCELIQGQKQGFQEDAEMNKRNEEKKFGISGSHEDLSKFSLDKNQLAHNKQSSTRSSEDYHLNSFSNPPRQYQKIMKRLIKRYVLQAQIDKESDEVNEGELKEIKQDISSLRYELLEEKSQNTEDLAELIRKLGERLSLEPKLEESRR

`O=C(OCC(=O)N1CCc2ccccc2C1)c1cccc([N+](=O)[O-])c1`: the outcome in [1], in experiment [2], in experiment [3], in experiment [4], in [7] and in [8] was inactive. Further, the compound was called inactive in experiment [9], in experiment [10], in [11], in experiment [12], in experiment [14] and in experiment [15]. For the same compound, the outcome in [16] was inactive. For the same compound, the inhibition in experiment [5] was 95% (active); in [6], 47% (active); in [13], 40.7% (active).
As to `O=C(O)c1cc(NN=C2c3ccccc3-c3ccccc32)ccc1Cl`, the outcome in experiment [1], in [2], in [3], in experiment [4], in experiment [6] and in experiment [7] was inactive. Besides, the result in experiment [8], in [10], in [11], in experiment [12], in experiment [14] and in [15] was inactive. In addition, the outcome in [16] was inactive. Further, the inhibition in experiment [5] was 98% (active); in experiment [9] it was 32% (active); in [13] it was 11.8% (active).
With `CCOc1cc(CNC2CCCC2)cc(Cl)c1OCc1ccccc1`, the result in experiment [1], in [2], in experiment [3], in [4], in [6] and in [7] was inactive. Further, the outcome in experiment [8], in [9], in [10], in experiment [11], in [12] and in [14] was inactive. Moreover, the result in [15] and in experiment [16] was inactive. For the same compound, the inhibition is 76% (active) in [5] and 33% (active) in [13].
With `S=C(Nc1ccccc1)Nc1cc(Cl)ccc1Oc1ccccc1`, the result in experiment [1], in experiment [2], in experiment [3], in experiment [4], in [6] and in experiment [7] was inactive. Also, the outcome in experiment [8], in experiment [9], in experiment [10], in experiment [11], in experiment [12] and in experiment [14] was inactive. The outcome in experiment [15] and in experiment [16] was inactive. Besides, the inhibition is 78% (active) in experiment [5] and 40.2% (active) in experiment [13].
Turning to `c1ccc(Cn2c(CN3CCCC3)nc3ccccc32)cc1`, the outcome in experiment [1], in experiment [2], in experiment [3], in experiment [4], in [7] and in experiment [8] was inactive. Moreover, the result in [9], in [10], in experiment [11], in experiment [12], in experiment [14] and in [15] was inactive. Also, the result in [16] was inactive. The inhibition is 96% (active) in experiment [5], 67% (active) in experiment [6] and 18% (active) in [13].
`CN(C)C(CNC(=O)c1cccc(C(F)(F)F)c1)c1ccco1` (stereo not given): the result in [1], in [2], in [3], in experiment [4], in [7] and in [8] was inactive. Besides, the outcome in experiment [9], in experiment [10], in experiment [11], in [12], in [13] and in experiment [14] was inactive. The outcome in experiment [15] and in experiment [16] was inactive. Also, the results for the inhibition in [5] and in experiment [6] were 67% (active) and 69% (active), respectively.
`Cc1ccc(C[n+]2cc(-c3ccc(Cl)cc3)n3c2CCC3)cc1`: the outcome in experiment [1], in [2], in experiment [3], in experiment [4], in [7] and in experiment [8] was inactive. Moreover, the compound was classed as inactive in experiment [9], in [10], in experiment [11], in experiment [12], in [14] and in experiment [15]. Further, the outcome in [16] was inactive. Moreover, the inhibition in experiment [5] is 73% (active); in [6], 64% (active); in experiment [13] it was 41.9% (active).
Take `CC(C)n1c(NCc2c[nH]c3ccccc23)nc2ccccc21`: the outcome in experiment [1], in experiment [2], in experiment [3], in experiment [4], in experiment [6] and in [7] was inactive. Also, the result in experiment [8], in experiment [10], in experiment [11], in experiment [12], in [14] and in experiment [15] was inactive. For the same compound, the outcome in experiment [16] was inactive. Besides, the inhibition is 50% (active) in experiment [5], 33.5% (active) in experiment [9] and 26.4% (active) in experiment [13].
With `COc1ccc(-n2c3c(cc(C(=O)NCc4ccco4)c2=O)C(=O)CC(C)(C)C3)cc1`, the outcome in [1], in [2], in experiment [3], in experiment [4], in [6] and in experiment [7] was inactive. Further, the outcome in experiment [8], in [9], in [10], in experiment [11], in experiment [12] and in experiment [13] was inactive. Moreover, the result in [14], in [15] and in [16] was inactive. For the same compound, the inhibition in experiment [5] is 53% (active).
Consider `COc1ccccc1C(=O)Nc1ccc2c(c1)CCCN2C(=O)c1cccs1`, for which the result in [1], in [2], in experiment [3], in [4], in experiment [5] and in experiment [6] was inactive. Moreover, the outcome in [7], in [8], in experiment [9], in experiment [10], in experiment [11] and in [12] was inactive. Besides, the outcome in experiment [13], in experiment [14], in experiment [15] and in experiment [16] was inactive.
As for `Cc1c(CCOC(=O)c2cccc([N+](=O)[O-])c2)sc[n+]1CC(=O)c1ccccc1`, the outcome in experiment [1], in experiment [2], in [3], in experiment [4], in experiment [6] and in experiment [7] was inactive. Besides, the result in [8], in experiment [9], in experiment [10], in experiment [11], in experiment [12] and in [14] was inactive. Also, the result in [15] and in experiment [16] was inactive. Besides, the inhibition in [5] was 88% (active); in [13], 28.9% (active).
For `c1ccc(Nc2n[nH]nc2-c2ccccc2)cc1`, the outcome in experiment [1], in experiment [2], in [3], in experiment [4], in experiment [7] and in [8] was inactive. For the same compound, the compound was classed as inactive in experiment [9], in [10], in [11], in [12], in [14] and in experiment [15]. Moreover, in experiment [16], the result was inactive. Further, the inhibition in [5] is 96% (active); in experiment [6], 60% (active); in experiment [13], 17.4% (active).
As to `COc1ccc(-c2csc(NC(=O)Cc3cccc4ccccc34)c2C(=O)O)cc1`, the outcome in [1], in experiment [2], in experiment [3], in experiment [4], in experiment [6] and in experiment [7] was inactive. The outcome in [8], in [9], in experiment [10], in experiment [11], in experiment [12] and in experiment [14] was inactive. Also, the result in experiment [15] and in experiment [16] was inactive. For the same compound, the inhibition in [5] is 90% (active); in experiment [13] it was 40.2% (active).
For `O=C(O)c1ccc(N/N=C/c2ccc(-c3cccc(Cl)c3)o2)cc1`, the result in [1], in [2], in [3], in [4], in experiment [7] and in [8] was inactive. In addition, the compound was called inactive in experiment [9], in [10], in experiment [11], in experiment [12], in experiment [13] and in experiment [14]. Moreover, the outcome in [15] and in experiment [16] was inactive. The inhibition is 87% (active) in experiment [5] and 42% (active) in experiment [6].
As to `COc1ccc(NC(=O)c2c[nH]n3c(=O)cc(C4CCN(C(=O)OC(C)(C)C)CC4)nc23)cc1Cl`, the result in [1], in experiment [2], in experiment [3], in experiment [4], in [7] and in [8] was inactive. Besides, the result in experiment [9], in experiment [10], in experiment [11], in experiment [12], in experiment [14] and in experiment [15] was inactive. Also, in experiment [16], the result was inactive. Moreover, the figures for the inhibition in experiment [5], in experiment [6] and in experiment [13] were 86% (active), 41% (active) and 40.1% (active), respectively.

As usually defined, the inhibition is the change of the read-out against control, counted positive when it falls.

Values taken from PubChem BioAssay.
